Assays:
Experiment in all cases: DAPPL (digital affinity profiling via proximity ligation, sequencing); 10 mM Tris-HCl pH 7.5, 50 mM NaCl, 1 mM DTT, 4% glycerol, room temperature, 30 min; GST-TFs on glutathione beads, 16-mer random dsDNA library, 0.1% formaldehyde crosslink after washing; high values mean tight binding
[1] = target: T1, FLI1 (Homo sapiens, UniProt Q01543 1-452); details: protein: recombinant; tags: N-terminal GST; dsDNA, one strand shown
T1 sequence: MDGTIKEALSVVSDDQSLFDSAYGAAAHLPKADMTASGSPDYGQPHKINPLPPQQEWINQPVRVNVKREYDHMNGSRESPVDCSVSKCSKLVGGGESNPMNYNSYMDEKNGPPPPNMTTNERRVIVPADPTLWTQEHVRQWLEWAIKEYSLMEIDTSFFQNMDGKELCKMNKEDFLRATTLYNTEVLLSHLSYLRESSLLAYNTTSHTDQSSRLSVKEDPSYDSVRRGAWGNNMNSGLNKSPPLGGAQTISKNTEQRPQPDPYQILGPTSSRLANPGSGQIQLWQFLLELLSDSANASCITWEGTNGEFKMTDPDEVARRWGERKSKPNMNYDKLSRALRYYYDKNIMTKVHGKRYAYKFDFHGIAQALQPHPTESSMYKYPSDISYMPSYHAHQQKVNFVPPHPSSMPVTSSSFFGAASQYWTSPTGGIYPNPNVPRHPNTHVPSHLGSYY
Procedure, shortened: (§1)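 Human transcription factors fused to GST were expressed in yeast, captured on glutathione beads, given DNA barcodes and pooled with a GST-only negative control. Pools were incubated with 200 nmole of a 16-mer random double-stranded DNA library in Tris/NaCl/DTT/glycerol buffer at room temperature for 30 min. They were then washed, crosslinked with 0.1% formaldehyde, proximity-ligated (BsaI/T4 ligase, 1 h, 37 °C), PCR-amplified and sequenced on an Illumina NextSeq500. Binding signal is each 6-mer's read frequency for a factor divided by its frequency for the GST control.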

[2] = target: T2, ELK1 (Homo sapiens, UniProt P19419 1-428); details: protein: recombinant; tags: N-terminal GST; dsDNA, one strand shown
T2 sequence: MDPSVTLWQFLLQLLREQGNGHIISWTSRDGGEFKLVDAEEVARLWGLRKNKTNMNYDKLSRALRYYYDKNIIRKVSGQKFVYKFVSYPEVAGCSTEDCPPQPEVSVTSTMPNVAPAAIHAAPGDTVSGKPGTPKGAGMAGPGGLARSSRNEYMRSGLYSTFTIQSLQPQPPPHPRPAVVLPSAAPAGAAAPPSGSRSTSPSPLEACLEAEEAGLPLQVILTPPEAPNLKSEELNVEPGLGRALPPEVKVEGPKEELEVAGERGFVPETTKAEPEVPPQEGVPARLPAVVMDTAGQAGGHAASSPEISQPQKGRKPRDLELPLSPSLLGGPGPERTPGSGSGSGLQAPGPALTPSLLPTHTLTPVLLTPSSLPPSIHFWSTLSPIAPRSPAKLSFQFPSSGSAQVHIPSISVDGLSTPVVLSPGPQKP
Procedure, shortened: as §1

[3] = target: T3, GABPA (Homo sapiens, UniProt Q06546 1-454); details: protein: recombinant; tags: N-terminal GST; dsDNA, one strand shown
T3 sequence: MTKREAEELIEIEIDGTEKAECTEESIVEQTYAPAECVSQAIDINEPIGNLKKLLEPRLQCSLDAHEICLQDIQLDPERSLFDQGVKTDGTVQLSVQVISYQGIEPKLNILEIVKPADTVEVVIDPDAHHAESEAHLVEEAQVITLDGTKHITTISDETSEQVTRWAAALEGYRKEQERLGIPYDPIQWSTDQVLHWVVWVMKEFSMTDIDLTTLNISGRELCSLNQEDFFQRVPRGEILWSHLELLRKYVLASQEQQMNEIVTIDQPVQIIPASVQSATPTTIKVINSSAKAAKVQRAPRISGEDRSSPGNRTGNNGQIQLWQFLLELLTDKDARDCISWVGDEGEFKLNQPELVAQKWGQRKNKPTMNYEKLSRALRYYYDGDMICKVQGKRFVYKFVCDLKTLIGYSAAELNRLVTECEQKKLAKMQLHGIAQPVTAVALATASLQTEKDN
Procedure, shortened: as §1

[4] = target: T4, ERG (Homo sapiens, UniProt P11308 1-479); details: protein: recombinant; tags: N-terminal GST; dsDNA, one strand shown
T4 sequence: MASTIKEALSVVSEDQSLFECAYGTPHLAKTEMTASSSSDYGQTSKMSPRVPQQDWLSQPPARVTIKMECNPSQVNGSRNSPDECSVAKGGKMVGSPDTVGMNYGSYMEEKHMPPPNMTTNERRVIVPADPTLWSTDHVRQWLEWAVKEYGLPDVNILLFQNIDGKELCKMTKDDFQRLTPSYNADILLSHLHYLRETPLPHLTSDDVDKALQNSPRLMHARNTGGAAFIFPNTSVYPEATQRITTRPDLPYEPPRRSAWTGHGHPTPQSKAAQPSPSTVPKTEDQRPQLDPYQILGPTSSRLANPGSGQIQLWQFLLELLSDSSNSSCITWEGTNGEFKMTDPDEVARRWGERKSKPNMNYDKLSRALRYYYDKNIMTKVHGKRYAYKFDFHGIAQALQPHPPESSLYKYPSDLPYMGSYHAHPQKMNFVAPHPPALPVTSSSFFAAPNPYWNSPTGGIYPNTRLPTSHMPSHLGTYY
Procedure, shortened: as §1

[5] = target: ELF1 (Homo sapiens, UniProt P32519 1-619); details: protein: recombinant; tags: N-terminal GST; dsDNA, one strand shown
ELF1, sequence (P32519 whole entry): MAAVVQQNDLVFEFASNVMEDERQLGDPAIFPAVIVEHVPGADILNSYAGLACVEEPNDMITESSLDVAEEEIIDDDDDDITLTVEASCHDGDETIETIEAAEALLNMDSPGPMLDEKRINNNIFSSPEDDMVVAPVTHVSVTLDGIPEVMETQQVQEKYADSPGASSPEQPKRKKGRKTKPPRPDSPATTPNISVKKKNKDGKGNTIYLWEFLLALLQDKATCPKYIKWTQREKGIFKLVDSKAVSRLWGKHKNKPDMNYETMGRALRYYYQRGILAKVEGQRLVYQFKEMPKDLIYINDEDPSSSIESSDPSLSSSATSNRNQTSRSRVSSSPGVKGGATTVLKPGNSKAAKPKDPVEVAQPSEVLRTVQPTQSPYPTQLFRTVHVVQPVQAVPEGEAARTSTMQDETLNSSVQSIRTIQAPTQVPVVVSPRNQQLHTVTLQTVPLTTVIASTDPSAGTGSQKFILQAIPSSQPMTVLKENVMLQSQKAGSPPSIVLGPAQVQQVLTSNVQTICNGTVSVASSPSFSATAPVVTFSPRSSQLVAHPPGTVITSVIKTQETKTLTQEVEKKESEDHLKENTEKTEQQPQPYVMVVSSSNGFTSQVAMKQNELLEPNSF
Procedure, shortened: as §1

[6] = target: T5, EHF (Homo sapiens, UniProt Q9NZC4 1-300); details: protein: recombinant; tags: N-terminal GST; dsDNA, one strand shown
T5 sequence: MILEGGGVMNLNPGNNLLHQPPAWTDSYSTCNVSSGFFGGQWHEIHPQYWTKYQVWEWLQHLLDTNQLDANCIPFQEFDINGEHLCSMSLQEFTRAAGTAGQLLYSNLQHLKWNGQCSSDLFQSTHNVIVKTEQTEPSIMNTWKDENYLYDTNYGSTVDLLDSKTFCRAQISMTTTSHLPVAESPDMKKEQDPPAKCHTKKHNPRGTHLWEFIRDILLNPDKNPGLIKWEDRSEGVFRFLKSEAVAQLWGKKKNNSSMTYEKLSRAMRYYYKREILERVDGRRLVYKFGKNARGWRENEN
Procedure, shortened: as §1

[7] = target: SPI1 (Homo sapiens, UniProt P17947 1-270); details: protein: recombinant; tags: N-terminal GST; dsDNA, one strand shown
Procedure, shortened: as §1

[8] = target: SPIB (Homo sapiens, UniProt Q01892 1-262); details: protein: recombinant; tags: N-terminal GST; dsDNA, one strand shown
SPIB, sequence (Q01892 whole entry): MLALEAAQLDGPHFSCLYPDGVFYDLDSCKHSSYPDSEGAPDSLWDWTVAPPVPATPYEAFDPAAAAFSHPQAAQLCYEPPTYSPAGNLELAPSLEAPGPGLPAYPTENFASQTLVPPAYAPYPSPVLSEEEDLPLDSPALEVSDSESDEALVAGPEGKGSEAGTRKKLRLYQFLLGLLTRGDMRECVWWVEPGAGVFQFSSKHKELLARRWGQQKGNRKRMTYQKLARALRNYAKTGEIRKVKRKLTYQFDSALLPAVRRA
Procedure, shortened: as §1

[9] = target: T6, ELK3 (Homo sapiens, UniProt P41970 1-407); details: protein: recombinant; tags: N-terminal GST; dsDNA, one strand shown
T6 sequence: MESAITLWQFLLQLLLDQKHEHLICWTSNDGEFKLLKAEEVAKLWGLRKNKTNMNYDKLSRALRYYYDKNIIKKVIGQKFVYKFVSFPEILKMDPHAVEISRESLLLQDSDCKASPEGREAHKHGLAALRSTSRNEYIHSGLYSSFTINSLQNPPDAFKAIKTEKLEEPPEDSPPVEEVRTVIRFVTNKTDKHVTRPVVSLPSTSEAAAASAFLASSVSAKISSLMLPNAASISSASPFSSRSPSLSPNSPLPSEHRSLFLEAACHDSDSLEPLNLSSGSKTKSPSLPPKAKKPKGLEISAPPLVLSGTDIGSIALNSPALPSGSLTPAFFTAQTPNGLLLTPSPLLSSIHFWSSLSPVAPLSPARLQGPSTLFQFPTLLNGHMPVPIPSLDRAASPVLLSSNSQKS
Procedure, shortened: as §1

[10] = target: T7, FEV (Homo sapiens, UniProt Q99581 1-238); details: protein: recombinant; tags: N-terminal GST; dsDNA, one strand shown
T7 sequence: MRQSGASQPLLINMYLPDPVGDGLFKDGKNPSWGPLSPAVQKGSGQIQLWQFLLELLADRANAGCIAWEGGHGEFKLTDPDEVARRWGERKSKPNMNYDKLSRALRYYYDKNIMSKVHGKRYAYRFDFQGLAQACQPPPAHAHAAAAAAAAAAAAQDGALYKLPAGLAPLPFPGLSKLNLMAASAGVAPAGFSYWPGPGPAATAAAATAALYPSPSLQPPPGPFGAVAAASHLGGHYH
Procedure, shortened: as §1

[11] = target: ETV5 (Homo sapiens, UniProt P41161 1-510); details: protein: recombinant; tags: N-terminal GST; dsDNA, one strand shown
ETV5, sequence (P41161 whole entry): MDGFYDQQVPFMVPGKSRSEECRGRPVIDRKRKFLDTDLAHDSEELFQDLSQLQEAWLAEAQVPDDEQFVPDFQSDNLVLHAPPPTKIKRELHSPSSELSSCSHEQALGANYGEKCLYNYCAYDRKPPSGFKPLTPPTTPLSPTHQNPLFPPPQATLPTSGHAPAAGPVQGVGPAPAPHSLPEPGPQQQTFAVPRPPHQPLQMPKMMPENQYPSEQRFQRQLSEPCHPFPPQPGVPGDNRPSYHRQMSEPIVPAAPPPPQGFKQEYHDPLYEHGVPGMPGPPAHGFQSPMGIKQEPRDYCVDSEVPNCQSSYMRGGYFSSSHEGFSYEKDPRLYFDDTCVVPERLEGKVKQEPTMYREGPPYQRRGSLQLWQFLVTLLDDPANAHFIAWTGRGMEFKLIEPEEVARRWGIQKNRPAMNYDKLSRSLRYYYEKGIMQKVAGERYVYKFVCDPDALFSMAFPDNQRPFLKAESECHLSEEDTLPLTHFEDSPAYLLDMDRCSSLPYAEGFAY
Procedure, shortened: as §1

[12] = target: HSF1 (Homo sapiens, UniProt Q00613 1-529); details: protein: recombinant; tags: N-terminal GST; chain copies: 3; dsDNA, one strand shown
HSF1, sequence (Q00613 whole entry): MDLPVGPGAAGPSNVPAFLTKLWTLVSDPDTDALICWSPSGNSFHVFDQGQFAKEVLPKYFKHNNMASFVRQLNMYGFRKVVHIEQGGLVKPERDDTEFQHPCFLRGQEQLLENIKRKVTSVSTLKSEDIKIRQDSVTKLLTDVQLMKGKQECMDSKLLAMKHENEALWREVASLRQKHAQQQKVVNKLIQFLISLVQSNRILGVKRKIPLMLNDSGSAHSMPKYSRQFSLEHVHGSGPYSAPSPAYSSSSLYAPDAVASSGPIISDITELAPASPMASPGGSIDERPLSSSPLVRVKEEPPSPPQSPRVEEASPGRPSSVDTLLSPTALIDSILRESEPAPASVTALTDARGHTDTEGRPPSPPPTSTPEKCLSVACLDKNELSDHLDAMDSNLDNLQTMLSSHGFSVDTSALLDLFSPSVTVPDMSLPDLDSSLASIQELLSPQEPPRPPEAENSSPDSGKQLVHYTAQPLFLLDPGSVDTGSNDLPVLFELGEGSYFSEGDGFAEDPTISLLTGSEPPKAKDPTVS
Procedure, shortened: as §1

[13] = target: T8, SPIC (Homo sapiens, UniProt Q8N5J4 1-248); details: protein: recombinant; tags: N-terminal GST; dsDNA, one strand shown
T8 sequence: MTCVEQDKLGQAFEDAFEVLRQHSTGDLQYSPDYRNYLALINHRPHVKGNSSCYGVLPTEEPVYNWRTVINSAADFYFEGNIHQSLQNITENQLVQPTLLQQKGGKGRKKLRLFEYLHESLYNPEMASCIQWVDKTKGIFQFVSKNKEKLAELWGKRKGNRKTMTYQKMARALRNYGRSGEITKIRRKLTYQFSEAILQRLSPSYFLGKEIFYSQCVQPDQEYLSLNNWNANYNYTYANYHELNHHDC
Procedure, shortened: as §1

[14] = target: ELF4 (Homo sapiens, UniProt Q99607 1-663); details: protein: recombinant; tags: N-terminal GST; dsDNA, one strand shown
ELF4, sequence (Q99607 whole entry): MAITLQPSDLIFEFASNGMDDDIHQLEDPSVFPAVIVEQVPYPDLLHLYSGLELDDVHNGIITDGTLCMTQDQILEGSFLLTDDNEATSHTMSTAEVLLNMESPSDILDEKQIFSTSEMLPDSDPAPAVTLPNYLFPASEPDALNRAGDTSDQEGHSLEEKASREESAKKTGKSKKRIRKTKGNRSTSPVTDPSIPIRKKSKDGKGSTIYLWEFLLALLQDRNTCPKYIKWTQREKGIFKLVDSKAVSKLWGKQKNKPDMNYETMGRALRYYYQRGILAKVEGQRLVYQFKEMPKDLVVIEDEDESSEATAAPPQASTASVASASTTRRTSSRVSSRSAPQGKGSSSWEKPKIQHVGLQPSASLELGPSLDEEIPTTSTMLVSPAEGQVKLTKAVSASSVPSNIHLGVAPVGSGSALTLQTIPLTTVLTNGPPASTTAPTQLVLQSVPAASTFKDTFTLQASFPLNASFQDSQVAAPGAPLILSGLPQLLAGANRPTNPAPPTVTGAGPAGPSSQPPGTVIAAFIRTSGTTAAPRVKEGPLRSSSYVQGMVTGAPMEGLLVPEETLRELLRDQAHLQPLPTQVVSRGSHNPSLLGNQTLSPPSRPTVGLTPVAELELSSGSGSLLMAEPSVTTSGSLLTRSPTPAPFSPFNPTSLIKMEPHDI
Procedure, shortened: as §1

[15] = target: T9, ELK4 (Homo sapiens, UniProt P28324-2 1-405); details: protein: recombinant; tags: N-terminal GST; dsDNA, one strand shown
T9 sequence: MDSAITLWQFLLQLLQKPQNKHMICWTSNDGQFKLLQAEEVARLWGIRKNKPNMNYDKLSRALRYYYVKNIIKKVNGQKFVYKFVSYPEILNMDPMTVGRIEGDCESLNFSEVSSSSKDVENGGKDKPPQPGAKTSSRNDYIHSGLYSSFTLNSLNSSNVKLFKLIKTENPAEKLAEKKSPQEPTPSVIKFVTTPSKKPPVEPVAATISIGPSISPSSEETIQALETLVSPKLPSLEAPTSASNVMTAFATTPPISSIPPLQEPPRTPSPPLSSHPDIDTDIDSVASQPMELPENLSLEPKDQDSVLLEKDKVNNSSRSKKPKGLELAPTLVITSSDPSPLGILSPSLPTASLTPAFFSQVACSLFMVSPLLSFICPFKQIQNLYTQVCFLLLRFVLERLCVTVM
Procedure, shortened: as §1

[16] = target: T10, ETV2 (Homo sapiens, UniProt O00321 1-342); details: protein: recombinant; tags: N-terminal GST; dsDNA, one strand shown
T10 sequence: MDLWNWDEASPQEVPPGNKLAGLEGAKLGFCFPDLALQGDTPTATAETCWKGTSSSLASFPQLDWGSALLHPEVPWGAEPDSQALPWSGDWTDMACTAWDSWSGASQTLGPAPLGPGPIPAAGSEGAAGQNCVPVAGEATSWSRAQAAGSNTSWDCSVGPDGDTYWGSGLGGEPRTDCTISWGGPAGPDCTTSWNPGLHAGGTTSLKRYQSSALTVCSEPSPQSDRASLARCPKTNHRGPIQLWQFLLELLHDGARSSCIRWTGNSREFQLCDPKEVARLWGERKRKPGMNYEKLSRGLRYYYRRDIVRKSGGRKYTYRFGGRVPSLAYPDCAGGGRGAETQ
Procedure, shortened: as §1

[17] = target: T11, ELF3 (Homo sapiens, UniProt P78545 1-371); details: protein: recombinant; tags: N-terminal GST; dsDNA, one strand shown
T11 sequence: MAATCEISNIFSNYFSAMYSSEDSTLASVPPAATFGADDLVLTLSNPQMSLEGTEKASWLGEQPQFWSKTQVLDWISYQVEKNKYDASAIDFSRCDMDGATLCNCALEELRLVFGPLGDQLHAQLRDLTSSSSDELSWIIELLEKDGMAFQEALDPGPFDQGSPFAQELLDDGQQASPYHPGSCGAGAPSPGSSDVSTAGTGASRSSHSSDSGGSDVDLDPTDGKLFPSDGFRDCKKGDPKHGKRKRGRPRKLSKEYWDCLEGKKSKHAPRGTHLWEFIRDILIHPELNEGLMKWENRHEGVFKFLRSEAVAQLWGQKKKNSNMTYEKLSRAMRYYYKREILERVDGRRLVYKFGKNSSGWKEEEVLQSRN
Procedure, shortened: as §1

[18] = target: CRX (Homo sapiens, UniProt O43186 1-299); details: protein: recombinant; tags: N-terminal GST; dsDNA, one strand shown
CRX, sequence (O43186 whole entry): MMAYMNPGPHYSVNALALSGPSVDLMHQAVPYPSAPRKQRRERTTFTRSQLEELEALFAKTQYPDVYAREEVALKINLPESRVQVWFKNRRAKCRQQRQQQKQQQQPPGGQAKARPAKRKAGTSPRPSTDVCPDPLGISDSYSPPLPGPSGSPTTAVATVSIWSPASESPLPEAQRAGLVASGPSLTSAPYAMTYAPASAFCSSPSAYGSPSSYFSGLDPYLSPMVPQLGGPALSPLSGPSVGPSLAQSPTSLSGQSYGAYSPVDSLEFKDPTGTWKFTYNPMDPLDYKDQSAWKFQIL
Procedure, shortened: as §1

[19] = target: ETV1 (Homo sapiens, UniProt P50549 1-477); details: protein: recombinant; tags: N-terminal GST; dsDNA, one strand shown
ETV1, sequence (P50549 whole entry): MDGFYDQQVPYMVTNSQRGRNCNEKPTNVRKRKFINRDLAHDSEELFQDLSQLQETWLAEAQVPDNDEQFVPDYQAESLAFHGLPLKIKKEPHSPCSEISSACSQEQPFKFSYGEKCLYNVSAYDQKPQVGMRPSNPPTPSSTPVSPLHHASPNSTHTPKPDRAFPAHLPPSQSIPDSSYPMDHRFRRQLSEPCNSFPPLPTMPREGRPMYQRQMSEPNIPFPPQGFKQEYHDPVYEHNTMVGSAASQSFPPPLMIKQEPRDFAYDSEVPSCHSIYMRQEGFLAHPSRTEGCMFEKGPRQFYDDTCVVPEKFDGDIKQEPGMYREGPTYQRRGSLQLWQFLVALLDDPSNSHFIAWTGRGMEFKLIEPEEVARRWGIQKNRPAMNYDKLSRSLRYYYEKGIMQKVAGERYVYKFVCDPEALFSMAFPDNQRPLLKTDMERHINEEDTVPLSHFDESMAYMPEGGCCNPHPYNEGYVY
Procedure, shortened: as §1

For GTTCTA, the binding signal [1] was 1.16 fold enrichment (6-mer frequency, TF over GST control), the binding signal [2] was 1.28 fold enrichment (6-mer frequency, TF over GST control) and the binding signal [3] was 1.22 fold enrichment (6-mer frequency, TF over GST control). The binding signal [4] was 1.24 fold enrichment (6-mer frequency, TF over GST control), the binding signal [5] was 1.31 fold enrichment (6-mer frequency, TF over GST control) and the binding signal [6] was 1.12 fold enrichment (6-mer frequency, TF over GST control). For the same sequence, the binding signal [7] was 1.12 fold enrichment (6-mer frequency, TF over GST control), the binding signal [8] was 1.32 fold enrichment (6-mer frequency, TF over GST control) and the binding signal [9] was 1.23 fold enrichment (6-mer frequency, TF over GST control). For the same sequence, the binding signal [10] was 1.26 fold enrichment (6-mer frequency, TF over GST control), the binding signal [11] was 1.18 fold enrichment (6-mer frequency, TF over GST control) and the binding signal [12] was 2.94 fold enrichment (6-mer frequency, TF over GST control). The binding signal [13] was 1.37 fold enrichment (6-mer frequency, TF over GST control), the binding signal [14] was 1.31 fold enrichment (6-mer frequency, TF over GST control) and the binding signal [15] was 1.2 fold enrichment (6-mer frequency, TF over GST control). The binding signal [16] was 1.17 fold enrichment (6-mer frequency, TF over GST control), the binding signal [17] was 1.27 fold enrichment (6-mer frequency, TF over GST control) and the binding signal [18] was 1.59 fold enrichment (6-mer frequency, TF over GST control). The binding signal [19] was 1.11 fold enrichment (6-mer frequency, TF over GST control).

— article PMC7862700, “An all-to-all approach to the identification of sequence-specific readers for epigenetic DNA modifications on cytosine”
